{
  "source": "PubChem BioAssay (EPA / NIEHS)",
  "note": "A structure can be active in one record and inactive in another. Activity calls are given as the source filed them. How the source made its calls: active means hit-call score of the fitted dose curve at least 0.9, where 1 is the maximum; inactive means score below 0.9.",
  "data": [
    {"assay": "CCTE_Shafer_MEA_dev_firing_rate_mean: CCTE's Neural Network Formation Assay for Mean Firing Rate, Shafer Lab (AID 2284031);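 further: AUC of well mean spike rate recorded on DIV 5 7 9 and 12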;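 on AC50: curve fitted for loss of firing so AC50 reflects decreased mean firing rate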", "procedure,_shortened": "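Rat primary cortical neurons were seeded on multielectrode arrays and treated from plating through day 12, with redosing at each feed. Spontaneous spiking was recorded four times; mean firing rate AUC was fitted downward against DMSO.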", "values": [
      {"smiles": "C[n+]1ccc(-c2cc[n+](C)cc2)cc1", "AC50": "2.29 µM (active)"},
      {"smiles": "C/C(=C/C=C/[C@@H](C)C(=O)O)[C@H]1CN[C@H](C(=O)O)[C@H]1CC(=O)O", "outcome": "inactive", "AC50": "0.068 µM (active)"},
      {"smiles": "CP(=O)(O)CCC(N)C(=O)O", "note": "(configuration not stated)", "outcome": "inactive"},
      {"smiles": "NCCc1cc(O)c(O)cc1O", "outcome": "inactive"},
      {"smiles": "CCOP(=S)(OCC)SCS(=O)C(C)(C)C", "note": "(configuration not stated)", "outcome": "inactive"},
      {"smiles": "C[n+]1ccc(-c2ccccc2)cc1", "outcome": "inactive"},
      {"smiles": "O=C(O)CNCP(=O)(O)O", "outcome": "inactive"},
      {"smiles": "C#CCN(C)[C@H](C)Cc1ccccc1", "outcome": "inactive"},
      {"smiles": "Cn1nc(C(F)(F)F)c(CS(=O)(=O)C2=NOC(C)(C)C2)c1OC(F)F", "AC50": "91.6 µM (active)"},
      {"smiles": "CCCCC(CC)COC(=O)c1cc(Br)c(Br)c(Br)c1Br", "note": "(configuration not stated)", "outcome": "inactive"},
      {"smiles": "CC1(C)C(C=C(Cl)c2ccc(Cl)cc2)C1C(=O)OC(C#N)c1ccc(F)c(Oc2ccccc2)c1", "note": "(configuration not stated)", "AC50": "4.24 µM (active)"},
      {"smiles": "CCOP(=O)(Oc1cnc(C(C)(C)C)nc1)OC(C)C", "note": "(configuration not stated)", "outcome": "inactive"},
      {"smiles": "CC1(C)[C@H](C=C(Cl)Cl)[C@H]1C(=O)OCc1c(F)c(F)cc(F)c1F", "AC50": "23.4 µM (active)"},
      {"smiles": "CC(=O)[O-].CC(=O)[O-].O.O.O.[Pb+2]", "outcome": "inactive"},
      {"smiles": "CC1(C)C(C=C(Cl)Cl)C1C(=O)O[C@H](C#N)c1cccc(Oc2ccccc2)c1", "note": "(some centres not stated)", "AC50": "0.711 µM (active)"},
      {"smiles": "CCOP(=O)(OCC)OC(Cl)C(Cl)(Cl)Cl", "note": "(configuration not stated)", "AC50": "1.64 µM (active)"},
      {"smiles": "CCOP(=O)(OCC)SCSC(C)(C)C", "outcome": "inactive"},
      {"smiles": "CC1(C)[C@@H](C=C(Cl)Cl)[C@@H]1C(=O)O[C@@H](C#N)c1ccc(F)c(Oc2ccccc2)c1", "AC50": "5.76 µM (active)"},
      {"smiles": "COP(=O)(OC)SCN1C(=O)c2ccccc2C1=O", "outcome": "inactive"},
      {"smiles": "CP(=O)(O)CC[C@H](N)C(=O)O", "outcome": "inactive"},
      {"smiles": "CC(=O)[O-].[Tl+]", "outcome": "inactive"}
    ]}
  ]
}
